From PubChem BioAssay (NCI)
Compounds without any hit were thinned out: in the full panel of roughly 83,000, 20% have a hit.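 Negative percent growth values reflect cell death: -40 means 40% of the cells present at the start died, and -100 means all died.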 Unmarked numbers belong to inactive results. Activity calls are given as the source filed them. Rule for the calls: active = growth percent below 10; inactive = the rest.

system: 786-0 renal; experiment: NCI-60 one-dose screen, 48 h (100 = growth as untreated, 0 = no growth, -100 = all killed); settings: 10 µM unless noted

Row | Compound | growth
1 | CN(C)CCNc1nc2ccccc2c2c(=O)c3ccccc3sc12 | 28.6%
2 | Nc1nc2ccc(CNc3ccc(C(=O)NC(CC(=O)O)C(=O)O)cc3)cc2c(=O)[nH]1 (centres undefined) | 7.57% (active)
3 | CC12CCC3C(CCC4CC(O)CCC43C)C1C/C(=C/O)C(=O)O2 (centres undefined) | 111%
4 | COc1cc(/C=C/C(=O)c2ccc(Oc3ncnc4ccccc34)cc2)cc(OC)c1OC | 82.2%
5 | Nc1n[nH]c2cccc(C#Cc3cccc(NC(=O)c4cccc(C(F)(F)F)c4)c3)c12 | 23.1%
6 | COc1ccc(-c2nn(-c3ccc(NC(=O)c4ccc(Cl)c(C(F)(F)F)c4)cc3)cc2-c2ccncc2)cc1Cl | -55.7% (active)
7 | CCCN1C(=O)CSC1=Nc1ccc2cc3ccc(N=C4SCC(=O)N4CCC)cc3nc2c1 | 8.44% (active)
8 | CCOC(=O)C1=C(N)Oc2cc(OC)ccc2C1c1ccc(F)c(F)c1 (centres undefined) | 33.1%
9 | CC(C(C(=O)N1CCCCC1)N1CCCCC1)N1CCCCC1 (centres undefined) | 108%
10 | COc1ccc2c(-c3ccc(F)cc3)c(C#N)c(=NC(C)=O)oc2c1 | 33.4%
11 | COc1ccc(-c2nnc(SCC(=O)Nc3ccc(C(=O)/C=C/c4ccc(Cl)cc4)cc3)o2)cc1OC | 70.8%
12 | COc1cccc(/C=N/C(=S)NC2(C)C3CCC(C3)C2(C)C)c1O (centres undefined) | 88%
13 | FC(F)(F)c1cn(CCN2CCOCC2)c2ncnc(Cl)c12 | 113%
14 | COc1ccc(-c2nn(-c3ccc(NC(=O)Nc4cc(C(F)(F)F)cc(C(F)(F)F)c4)cc3)cc2-c2ccncc2)cc1Cl | 1.94% (active)
